Here are results for 62 molecules from publication PMC8769072, “Proteome‐scale mapping of binding sites in the unstructured regions of the human proteome” (Molecular Systems Biology, 2022).

Sequence of USP7 53-206, Q93009 (Q93009 53-206): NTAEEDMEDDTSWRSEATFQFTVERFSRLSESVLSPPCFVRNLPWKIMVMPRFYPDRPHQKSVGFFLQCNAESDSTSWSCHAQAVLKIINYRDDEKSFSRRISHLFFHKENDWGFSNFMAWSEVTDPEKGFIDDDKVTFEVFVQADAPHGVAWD
Sequence of TSG101 1-145, Q99816 (Q99816 1-145): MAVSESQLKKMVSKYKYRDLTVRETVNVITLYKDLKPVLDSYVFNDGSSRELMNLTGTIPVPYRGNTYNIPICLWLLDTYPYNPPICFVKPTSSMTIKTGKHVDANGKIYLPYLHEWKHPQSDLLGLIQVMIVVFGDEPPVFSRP
Sequence of TNKS 174-649, O95271 (O95271 174-649): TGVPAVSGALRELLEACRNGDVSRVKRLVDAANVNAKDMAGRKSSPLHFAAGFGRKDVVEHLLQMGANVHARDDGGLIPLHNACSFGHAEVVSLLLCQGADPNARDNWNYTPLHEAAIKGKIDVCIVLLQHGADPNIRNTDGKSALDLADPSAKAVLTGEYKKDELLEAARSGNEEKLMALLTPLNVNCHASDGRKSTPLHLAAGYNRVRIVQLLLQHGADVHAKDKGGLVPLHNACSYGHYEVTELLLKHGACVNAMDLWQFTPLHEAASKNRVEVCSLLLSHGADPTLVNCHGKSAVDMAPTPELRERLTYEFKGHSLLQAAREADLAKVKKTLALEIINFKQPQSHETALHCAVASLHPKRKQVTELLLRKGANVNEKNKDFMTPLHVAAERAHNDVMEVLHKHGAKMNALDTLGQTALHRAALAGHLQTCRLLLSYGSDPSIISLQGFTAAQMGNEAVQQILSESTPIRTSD

Consider PLEPSAPSKLHSVTGI [BEST1, O76090], for which the “selected by phage display” value with TSG101 1-145, Q99816 was “confidence 3 (active)”.

Consider EEQAGTVASAPLGHSD [LRRFIP1, Q32MZ4], for which the “selected by phage display” value with TSG101 1-145, Q99816 was “confidence 4 (active)”.

For GTREDPAGQETTAITN [LINC01547, P58512], the “selected by phage display” value with TNKS 174-649, O95271 was “confidence 2 (active)”.

With MSGLVLGQRDEPAGHR [KLC4, Q9NSK0], the “selected by phage display” value with TNKS 174-649, O95271 was “confidence 2 (active)”.

As for VTLPTAPNMNSEPTLQ [MFSD6, Q6ZSS7], in the test with TSG101 1-145, Q99816, the “selected by phage display” value was “confidence 3 (active)”.

In the case of AEPSAPSLPAGPTGVE [TMEM131L, A2VDJ0], the “selected by phage display” value with TSG101 1-145, Q99816 is “confidence 3 (active)”.

For the molecule AVGASAPSAPTAHPQP [DCAF1, Q9Y4B6], the “selected by phage display” value in the test with TSG101 1-145, Q99816 is “confidence 2 (active)”.

Take MARPDPSAPPSLLLLL [FZD5, Q13467]: the “selected by phage display” value with TSG101 1-145, Q99816 was “confidence 2 (active)”.

DAPLLQPSAPSSSSSQ [GGA3, Q9NZ52]: the “selected by phage display” value with TSG101 1-145, Q99816 was “confidence 2 (active)”.

As for VTVVPTAPDPVPADSV [CABIN1, Q9Y6J0], the “selected by phage display” value with TSG101 1-145, Q99816 is “confidence 3 (active)”.

Take ATGSDPLWQRLEPAGH [PLCH2, O75038]: in the test with TNKS 174-649, O95271, the “selected by phage display” value is “confidence 4 (active)”.

As for PVVPTAPELQPSTSTD, the “selected by phage display” value with TSG101 1-145, Q99816 was “confidence 3 (active)”.

Take LSNSESKATSSLMMLD [SIX4, Q9UIU6]: the “selected by phage display” value with USP7 53-206, Q93009 was “confidence 2 (active)”.

Regarding PTAPPLQPHPGLHHQS [CHD7, Q9P2D1], the “selected by phage display” value in the test with TSG101 1-145, Q99816 is “confidence 4 (active)”.

As for GSIVRPSAPPARSSVP, the “selected by phage display” value with TSG101 1-145, Q99816 is “confidence 2 (active)”.

In the case of EMAVVLNGGTIPTAPP [GPRC5B, Q9NZH0], in the test with TSG101 1-145, Q99816, the “selected by phage display” value is “confidence 4 (active)”.

For the molecule DAASSSGSSSHAHVNS [RTTN, Q86VV8], in the test with USP7 53-206, Q93009, the “selected by phage display” value is “confidence 3 (active)”.

Take SLPHTPTTPTAPLTPV [FOXP1, Q9H334]: the “selected by phage display” value with TSG101 1-145, Q99816 was “confidence 3 (active)”.

Take VGAKALPTAPPPPPLP [INF2, Q27J81]: in the test with TSG101 1-145, Q99816, the “selected by phage display” value is “confidence 3 (active)”.

Take NLSLTPSAPSLTLEAG [SRCAP, Q6ZRS2]: in the test with TSG101 1-145, Q99816, the “selected by phage display” value was “confidence 3 (active)”.

As to EALLTPLPPSAPPSVD [NPIPA3, F8WFD2], the “selected by phage display” value with TSG101 1-145, Q99816 was “confidence 3 (active)”.

For the molecule SVAKAVQASAPADERI [STOX1, Q6ZVD7], the “selected by phage display” value in the test with TSG101 1-145, Q99816 was “confidence 3 (active)”.

With EHAELAPPAPSAPSWG [SHKBP1, Q8TBC3], the “selected by phage display” value with TSG101 1-145, Q99816 is “confidence 3 (active)”.

With PSAAEHIVSPSAPAGD [TACC2, O95359], the “selected by phage display” value in the test with TSG101 1-145, Q99816 was “confidence 2 (active)”.

Regarding PTPTAPLLPPQPATPL [EP300, Q09472], the “selected by phage display” value with TSG101 1-145, Q99816 is “confidence 2 (active)”.

Turning to PTAPELRPSTSTDRPV, the “selected by phage display” value with TSG101 1-145, Q99816 was “confidence 3 (active)”.

On to TSVVGFSADGMRPEAI [MAP4K4, O95819], for which, in the test with TNKS 174-649, O95271, the “selected by phage display” value was “confidence 2 (active)”.

Regarding SLMPSAPHPVKEASPG [TET1, Q8NFU7], the “selected by phage display” value with TSG101 1-145, Q99816 is “confidence 3 (active)”.

Turning to HDATASSSSAAATVRA [BSN, Q9UPA5], the “selected by phage display” value with USP7 53-206, Q93009 is “confidence 4 (active)”.

Regarding EVLASAPPLPPSTAAP [WASH4P, A8MWX3], in the test with TSG101 1-145, Q99816, the “selected by phage display” value was “confidence 3 (active)”.

In the case of ANTDPTAPPYDTLLVF [CDH3, P22223], the “selected by phage display” value with TSG101 1-145, Q99816 is “confidence 2 (active)”.

As to VPNMPSAPQAYSELQM [UBAP1, Q9NZ09], in the test with TSG101 1-145, Q99816, the “selected by phage display” value is “confidence 3 (active)”.

Consider DSTVHTSATAPTYIAN [MGAM2, Q2M2H8], for which the “selected by phage display” value with TSG101 1-145, Q99816 is “confidence 3 (active)”.

Consider PSALPSVPEPSAPAAP [TRIM47, Q96LD4], for which the “selected by phage display” value with TSG101 1-145, Q99816 was “confidence 3 (active)”.

For GPTAPPAPGPTAPPAF [SUFU, Q9UMX1], in the test with TSG101 1-145, Q99816, the “selected by phage display” value is “confidence 2 (active)”.

On to AEASAPPAPELFSPPV [EME1, Q96AY2], for which the “selected by phage display” value in the test with TSG101 1-145, Q99816 is “confidence 2 (active)”.

Regarding PSAPDMEDFGLVKLPH [POLE, Q07864], the “selected by phage display” value with TSG101 1-145, Q99816 is “confidence 2 (active)”.

SQPSAPDFVQRGFDSF [UTRN, P46939]: the “selected by phage display” value with TSG101 1-145, Q99816 was “confidence 2 (active)”.

As to GAMAVTANPPSNPYWI [ATP10D, Q9P241], the “selected by phage display” value in the test with TSG101 1-145, Q99816 is “confidence 2 (active)”.

For PQLPHLQRSPPDGQSF [SH3BP2, P78314], the “selected by phage display” value with TNKS 174-649, O95271 is “confidence 2 (active)”.

Consider PTLQPSAPQQARDPFE [DENND1A, Q8TEH3], for which the “selected by phage display” value with TSG101 1-145, Q99816 was “confidence 2 (active)”.

On to ARQEPQGQEHQVDNTV [AMOTL1, Q8IY63], for which the “selected by phage display” value in the test with TNKS 174-649, O95271 was “confidence 3 (active)”.

For KPSAPPAPELNNSLHP [KMT2D, O14686], in the test with TSG101 1-145, Q99816, the “selected by phage display” value was “confidence 3 (active)”.

As to TAAIPSAPVLPPPPVH, the “selected by phage display” value with TSG101 1-145, Q99816 is “confidence 4 (active)”.

In the case of LTPTAPSRTGSVQTPP [SSFA2, P28290], the “selected by phage display” value in the test with TSG101 1-145, Q99816 is “confidence 4 (active)”.

Turning to AGPGGGLTPSAPPYGA [PIP4P1, Q86T03], in the test with TSG101 1-145, Q99816, the “selected by phage display” value was “confidence 3 (active)”.

Consider PSAPLPFVPPPAVPSV [PRRC1, Q96M27], for which the “selected by phage display” value with TSG101 1-145, Q99816 was “confidence 4 (active)”.

Turning to VVVPSAPEVQETTRML [NEO1, Q92859], the “selected by phage display” value with TSG101 1-145, Q99816 was “confidence 2 (active)”.

On to PSAPPQVQLPVSLDLP [ZFHX4, Q86UP3], for which, in the test with TSG101 1-145, Q99816, the “selected by phage display” value was “confidence 2 (active)”.

Consider VPSAPIDPQAQLEADK [PKNOX2, Q96KN3], for which the “selected by phage display” value in the test with TSG101 1-145, Q99816 is “confidence 2 (active)”.

Take VQPSAPEHSSLASWLL [GUCY1B2, O75343]: the “selected by phage display” value with TSG101 1-145, Q99816 is “confidence 4 (active)”.

For LPSAPGAEQTAGSLLY [E2F3, O00716], the “selected by phage display” value with TSG101 1-145, Q99816 was “confidence 2 (active)”.

For the molecule PSVPSVSTTSVTMPNV [TSC22D2, O75157], in the test with USP7 53-206, Q93009, the “selected by phage display” value was “confidence 4 (active)”.

Consider PTAPIFLQGLSDLKVM [MYLK, Q15746], for which the “selected by phage display” value with TSG101 1-145, Q99816 was “confidence 3 (active)”.

Consider LSRTFLSIPSAPPLYL [CCDC168, Q8NDH2], for which the “selected by phage display” value in the test with TSG101 1-145, Q99816 is “confidence 2 (active)”.

With SSSSSLSSASSSSTVV [ING3, Q9NXR8], the “selected by phage display” value in the test with USP7 53-206, Q93009 was “confidence 2 (active)”.

For the molecule LLPETVSPSAPSWREP [CBX6, O95503], the “selected by phage display” value in the test with TSG101 1-145, Q99816 was “confidence 3 (active)”.

For YLSFRSVGDGLSTSAV [CSB-PGBD3, P0DP91], the “selected by phage display” value with TNKS 174-649, O95271 is “confidence 3 (active)”.

Take EEDADTMRLQPIGRDK [RSF1, Q96T23]: the “selected by phage display” value with TNKS 174-649, O95271 is “confidence 3 (active)”.

As for EVHTAPSAPLAFGSQQ [ZNF589, Q86UQ0], in the test with TSG101 1-145, Q99816, the “selected by phage display” value was “confidence 3 (active)”.

As to APSAPPAPPAPPESTV [ATOH8, Q96SQ7], the “selected by phage display” value in the test with TSG101 1-145, Q99816 was “confidence 3 (active)”.

Regarding PSAPTPPIPSPPSTLP [ANTXR1, Q9H6X2], the “selected by phage display” value in the test with TSG101 1-145, Q99816 is “confidence 2 (active)”.
